The record followed here is PubChem BioAssay (Tox21).

A short description of assay [1]: qHTS assay to identify small molecule antagonists of the estrogen related receptor (ERR) signaling pathway - cell viability counter screen (AID 1224818).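 Also: series mostly up to about 46 µM; viability measured after 17.5 h of compound exposure.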 The method, boiled down:
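Quantitative high-throughput viability counter screen in ERR cells. Compounds (DMSO) incubated 17.5 h at 37 C; read-out was CellTiter-Fluor fluorescence.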

Assay [2] in a line: qHTS assay to identify small molecule antagonists of the estrogen related receptor (ERR) signaling pathway (AID 1224819; also: series mostly up to about 46 µM; nearly all actives have a fitted effect of over 50% in size). Put shortly:
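ERR reporter cell line (NTP) plated at 2,000 cells/well, settled 6 h at 37C/5% CO2, then exposed to LOPAC compounds for 18 h at 37C. One-Glo luciferase luminescence read after 30 min at room temperature.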
On the technique in general: In qHTS, concentration-response curves come from the screen itself.

Assay [3] is described as follows: qHTS assay to identify small molecule agonists of the estrogen related receptor (ERR) signaling pathway (AID 1224820). Also: potency is read from the fitted curve at half-maximal effect. The method, boiled down:
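After 6 h plating (2,000 cells/well) and 18 h compound treatment at 37 C, ERR cells were lysed with One-Glo and luminescence read after 30 min at room temperature.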

Assay [4] relates to estrogen-related receptor alpha (ERRalpha) with PGC-1alpha coactivator, human. Nature of the assay: qHTS assay to identify small molecule antagonists of the estrogen related receptor signaling pathway with the pleiotropic PPARgamma coactivator (PGC) (AID 1224821; calls by dose curve;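 also: series mostly up to about 46 µM; lower luminescence signal means antagonism of PGC/ERR signalling; nearly all actives have a fitted effect of over 50% in size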). Put shortly: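 Luminescence from One-Glo luciferase reagent (30 min, room temperature) measured after 18 h compound treatment at 37 °C. Cells carry the PGC/ERR reporter and were seeded 6 h prior to dosing.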

Assay [5] is described as follows: qHTS assay to identify small molecule antagonists of the estrogen related receptor signaling pathway with the pleiotropic PPARgamma coactivator (PGC) cell viability counter screen (AID 1224822; also: series mostly up to about 46 µM). Put shortly: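 Cytotoxicity in the PGC/ERR cell line is assessed with CellTiter-Fluor, read as fluorescence intensity 30 min after reagent addition, following 17.5 h compound treatment at 37 C.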

A short description of assay [6]: qHTS assay to identify small molecule agonists of the estrogen related receptor signaling pathway with the pleiotropic PPARgamma coactivator (PGC) (AID 1224823). Also: potency is read from the fitted curve at half-maximal effect. The method, boiled down:
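Luminescence from One-Glo reagent (30 min, room temperature) was read after 18 h compound treatment at 37 C of PGC/ERR cells plated 6 h beforehand; compounds delivered in DMSO by pin tool.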

Records with an inconclusive call do not appear. The source made the active and inactive calls. Unless noted, calls follow the shape of the dose curve; as a rule, active = well fitted curve in the direction sought with a large enough effect in the repeat runs; inconclusive = weak or mixed curves; inactive = no such curve, though single readings can be large; an effect the other way counts as inactive or inconclusive.

Take `CCCCCCC(=O)OC1CC(C)(C)NC(C)(C)C1`: the Potency entry in assay [1], in assay [2], in assay [3], in assay [4], in assay [5] and in assay [6] was “inactive” throughout.
For the molecule `Cc1ccc([N+](=O)[O-])cc1S(=O)(=O)N(C)C`, the Potency entry in assay [1], in assay [2], in assay [3], in assay [4], in assay [5] and in assay [6] was “inactive” in each case.
Consider `CC(=O)NCCc1c[nH]c2ccc(O)cc12`, for which the Potency result in assay [1], in assay [2], in assay [3], in assay [4], in assay [5] and in assay [6] was “inactive” in each case.
For `CC(=O)O[C@H]1CC2(C)[C@@H](C[C@@H](O)[C@H]3[C@@]4(C)CC[C@@H](O)[C@@H](C)[C@@H]4CC[C@@]32C)C1=C(CCC=C(C)C)C(=O)O` (stereo not given in full), the Potency result in assay [1], in assay [2], in assay [3], in assay [4], in assay [5] and in assay [6] was “inactive” each time.
With `NC1CCN(O)C1=O` (stereo not given), the Potency entry in assay [1], in assay [2], in assay [3], in assay [4], in assay [5] and in assay [6] was “inactive” in each case.
Turning to `NC(=S)c1ccc[n+]([C@@H]2O[C@@H](COP(=O)([O-])OP(=O)(O)OC[C@H]3O[C@@H](n4cnc5c(N)ncnc54)[C@H](OP(=O)(O)O)C3O)C(O)C2O)c1` (stereo not given in full), the Potency result in assay [1], in assay [2], in assay [3], in assay [4] and in assay [5] was “inactive” throughout. The Potency in assay [6] was 18.8 µM (active).
`C=C/C(C)=C/[C@@]1(C)SC(=O)C(C)=C1O`: the Potency entry in assay [1], in assay [2], in assay [3], in assay [4], in assay [5] and in assay [6] was “inactive” each time.
For the molecule `NCCSSCCN`, the Potency entry in assay [1], in assay [2], in assay [3], in assay [4], in assay [5] and in assay [6] was “inactive” throughout.
As to `O=C(O)CCC/C=C\C[C@@H]1[C@@H](/C=C/[C@H](O)C2Cc3ccccc3C2)[C@@H](F)C[C@@H]1O`, the Potency result in assay [1], in assay [2], in assay [3], in assay [4], in assay [5] and in assay [6] was “inactive” throughout.
Regarding `C[N+]1(CCCCC[N+]2(C)CCCC2)CCCC1`, the Potency result in assay [1], in assay [2], in assay [3], in assay [4], in assay [5] and in assay [6] was “inactive” in each case.
For `CC1CNCCN1S(=O)(=O)c1cccc2cnccc12` (stereo not given), the Potency result in assay [1], in assay [2], in assay [3], in assay [4], in assay [5] and in assay [6] was “inactive” each time.
Take `NC(=O)c1cc[n+](CC2=C(C(=O)O)N3C(=O)[C@@H](NC(=O)[C@@H](c4ccccc4)S(=O)(=O)[O-])[C@H]3SC2)cc1`: the Potency result in assay [1], in assay [2], in assay [3], in assay [4], in assay [5] and in assay [6] was “inactive” in each case.
`Brc1cc2c(cc1[C@H]1Nc3ccccc3[C@H]3C=CC[C@H]31)OCO2`: the Potency entry in assay [1], in assay [2], in assay [3], in assay [4], in assay [5] and in assay [6] was “inactive” throughout.
On to `C#CC(N)CCC(=O)O` (stereo not given), for which the Potency entry in assay [1], in assay [2], in assay [3], in assay [4], in assay [5] and in assay [6] was “inactive” each time.
For the molecule `CC1(C)CCC(NC(=O)[C@@H](N)CCC(=O)O)CC1`, the Potency entry in assay [1], in assay [2], in assay [3], in assay [4], in assay [5] and in assay [6] was “inactive” throughout.
As for `CN1CC(O)C(O)C(O)C1CO` (stereo not given), the Potency entry in assay [1], in assay [2], in assay [3], in assay [4], in assay [5] and in assay [6] was “inactive” each time.
Turning to `Fc1cccc(/C=N/N=C/c2cccc(F)c2)c1`, the Potency entry in assay [1], in assay [2], in assay [4] and in assay [5] was “inactive” each time. Also, the results for the Potency in assay [3] and in assay [6] were 15.5 µM (active) and 12.3 µM (active), respectively.
With `O=C(OCCN1CCOCC1)C1(c2ccccc2)CCCCC1`, the Potency entry in assay [1], in assay [2], in assay [3], in assay [4], in assay [5] and in assay [6] was “inactive” throughout.
As for `O=C(O)C1CCNCC1`, the Potency entry in assay [1], in assay [2], in assay [3], in assay [4], in assay [5] and in assay [6] was “inactive” in each case.
Turning to `CN1C2CCCC1CC(NC(=O)c1nn(C)c3ccccc13)C2` (stereo not given), the Potency result in assay [1], in assay [2], in assay [3], in assay [4], in assay [5] and in assay [6] was “inactive” each time.
For `Cc1cccc(C(=O)NCN2CCN(c3ccccc3C#N)CC2)c1`, the Potency result in assay [1], in assay [2], in assay [3], in assay [4], in assay [5] and in assay [6] was “inactive” throughout.
For `CN(C)CCCc1cc(C(=O)Nc2ccc(-c3ccncc3)cc2)ccc1O`, the Potency entry in assay [1], in assay [2], in assay [3], in assay [4], in assay [5] and in assay [6] was “inactive” in each case.
In the case of `O=C(O)CCC(C(=O)O)N1C(=O)c2ccccc2C1=O` (stereo not given), the Potency entry in assay [1], in assay [2], in assay [3], in assay [4], in assay [5] and in assay [6] was “inactive” in each case.
Turning to `Cc1cn([C@H]2CC(N=[N+]=[N-])[C@@H](CO)O2)c(=O)[nH]c1=O` (stereo not given in full), the Potency entry in assay [1], in assay [2], in assay [3], in assay [4], in assay [5] and in assay [6] was “inactive” in each case.
For `OCC1O[C@H](O)C(Cl)C(O)C1O` (stereo not given in full), the Potency result in assay [1], in assay [2], in assay [3], in assay [4], in assay [5] and in assay [6] was “inactive” in each case.
In the case of `O=C1NC(=O)/C(=C/c2ccc3c(c2)OC(F)(F)O3)S1`, the Potency entry in assay [1], in assay [2], in assay [4], in assay [5] and in assay [6] was “inactive” each time. In assay [3], the Potency was 3.16 µM (active).
For the molecule `O=c1[nH]c2cc([N+](=O)[O-])c([N+](=O)[O-])cc2[nH]c1=O`, the Potency result in assay [1], in assay [2], in assay [3], in assay [4], in assay [5] and in assay [6] was “inactive” throughout.
Turning to `CC(=O)N[C@H](C(=O)O)C(C)(C)SN=O`, the Potency result in assay [1], in assay [2], in assay [3], in assay [4], in assay [5] and in assay [6] was “inactive” throughout.
Turning to `C=C(C)C1CC=C(C(=O)O)CC1` (stereo not given), the Potency entry in assay [1], in assay [2], in assay [3], in assay [4], in assay [5] and in assay [6] was “inactive” in each case.
As for `CC(=O)SCC[N+](C)(C)C`, the Potency result in assay [1], in assay [2], in assay [3], in assay [4], in assay [5] and in assay [6] was “inactive” throughout.
